Laboratory results reported in PubChem BioAssay AID651871 (Sanford-Burnham Center for Chemical Genomics, 2012).
Values joined by “and” are separate entries in the source; they are usually repeats but may differ in a detail not shown here. Equal values may be shown once.

Test system: H9c2
Test: cardiomyocyte survival under oxidative or metabolic stress – cell-based, panel, H9c2 and HL-1, ATP luminescence, set 2, SAR follow-up (AID 651871);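 note: cells exposed to stressor for 2 h before ATP readout; reference of the scale not given here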
Details: H9c2/HL-1 cardiomyocytes, H2O2 oxidative stress; with H2O2, run 4, at 79 µM (top of the series)

How did the activity (protection/inhibition) turn out when `CCOC(=O)c1cccc(NC(=O)CNC(=O)c2cc(-c3cc(OC)c(OC)c(OC)c3)nc3ccccc23)c1` was run?
The activity (protection/inhibition) was 115%.

How did the activity (protection/inhibition) turn out when `COc1ccc2c(c1OC)C(=O)N1c3ccccc3C(=O)N(Cc3cccc(Cl)c3Cl)C21` (centres undefined) was run?
The activity (protection/inhibition) was 52.4% and 40.9%.

For `COc1ccc2nc(-c3cc(OC)c(OC)c(OC)c3)cc(C(=O)NCC(=O)Nc3ccc(C(C)=O)cc3)c2c1`, which activity (protection/inhibition) is on record?
The activity (protection/inhibition) was 86.1% and 56.6%.

Which activity (protection/inhibition) does the source give for `COc1cc(-c2cc(C(=O)Nc3cccc(C(=O)NCc4ccccc4)c3)c3ccccc3n2)cc(OC)c1OC` here?
The activity (protection/inhibition) was 87.2%.
